From PubChem BioAssay

assay: splicing luciferase reporter signal modulators, primary screen, spliceosome inhibition project, cell-based, HEK293, splice +/- reporter (AID 1101); details: luminescence, 24 h, higher = more signal, called active from +8 up or from −8 down;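 also: HEK293 cells carrying a splicing-competent luciferase reporter gene; test concentration not given here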

z-score, inactive:
O=C1[C@H]2[C@H]3[C@H](O)[C@H](O)CC(=NO[C@@H]4O[C@H](CO)[C@@H](O)[C@H](O)[C@H]4O)[C@H]3CC[C@H]2C(=O)N1c1ccc(F)cc1F 0.324, CCCNC(=O)OC[C@H]1O[C@H](CCON=C2c3cc(OC)ccc3O[C@H](c3cccc(OC)c3)[C@H]2O)C=C[C@@H]1Oc1ccc(OC)cc1 -0.553, O=C1[C@H]2CCn3c(=O)n(-c4ccccc4)c(=O)n3[C@H]2[C@H](O)[C@@H]2O[C@H]12 0.583, CC(C)=CCCC(C)=CCON=C1C[C@@H](O)[C@@H](O)[C@@H]2[C@@H]3C(=O)N(Cc4ccc5c(c4)OCO5)C(=O)[C@@H]3CC[C@H]12 0.294, O=C1[C@H]2[C@H]3[C@H](O)[C@H](O)CC(=NOCc4ccccc4)[C@H]3CC[C@H]2C(=O)N1C1CCCCC1 0.395, CC(C)(C)N1C(=O)[C@H]2[C@H]3[C@H](O)[C@H](O)CC(=NOC[C@@H](O)COCc4ccco4)[C@H]3CC[C@H]2C1=O 1.13, COC(=O)[C@H](C)NC(=O)CCC1CC(OC(=O)NCc2ccc3c(c2)OCO3)CC2(CCCC(COC(=O)NCCC(C)C)O2)O1 (stereo partly specified) 0.0265, COC(=O)[C@H](C)NC(=O)CC=C[C@@H](C)[C@@H]1C=C[C@H](O)[C@@H](CO)O1 0.386, CC(CCN1CCCCc2nc(C)c(C)cc21)=NOC[C@@H](O)[C@H]1O[C@@H]2OC(C)(C)O[C@@H]2[C@H]1O 0.595, CC(C)=CCCC(C)=CCON=C1[C@H]2CCn3c(=O)n(-c4ccccc4)c(=O)n3[C@H]2[C@H](O)[C@@H]2O[C@H]12 1.77, COc1ccc(OC[C@@H]2CC3[C@@H](c4ccc(Br)cc4)[C@H](C)CC[C@H]3C(=O)O2)cc1 (stereo partly specified) -0.823, COC(=O)[C@H](C)NC(=O)CCC1CC(OC(=O)NCCc2ccc(F)cc2)CC2(CCCC(COC(=O)NCC3CCCCC3)O2)O1 (stereo partly specified) -0.863, COC(=O)[C@H](C)NC(=O)CCC1CC(OC(=O)NCc2cccc3ccccc23)CC2(CCCC(COC(=O)NCCC(C)C)O2)O1 (stereo partly specified) -0.119, O=C1[C@H]2[C@H]3[C@H](O)[C@H](O)CC(=NOC[C@@H](O)COCc4ccco4)[C@@H]3CC[C@H]2C(=O)N1c1cccc(Oc2ccccc2)c1 -0.33, CCOC(=O)NN=C1C[C@@H](O)[C@@H](O)[C@@H]2[C@@H]3C(=O)N(C[C@@H]4CCCO4)C(=O)[C@@H]3CC[C@H]12 0.488, C[C@@H](c1ccccc1)N1C(=O)[C@H]2[C@H]3[C@H](O)[C@H](O)CC(=NOCc4ccccc4)[C@@H]3CC[C@H]2C1=O 0.36, CCOC(=O)[C@H](Cc1ccccc1)NC(=O)CCC1CC(OC(=O)NCc2ccc3c(c2)OCO3)CC2(CCCC(COC(=O)NCCOc3ccccc3)O2)O1 (stereo partly specified) -1.13, C[C@H]1CC[C@H]2C(=O)N[C@H](Cc3ccccc3)C(=O)N2[C@@H]1c1ccccc1 -0.0985, CCN1C(=O)[C@H]2[C@H]3[C@H](O)[C@H](O)CC(=NOCC[C@@H]4C=C[C@H](OC(C)=O)[C@@H](COC(C)=O)O4)[C@@H]3CC[C@H]2C1=O -0.0787, CCCNC(=O)OC[C@H]1O[C@H](CCON=C[C@@H](NS(=O)(=O)c2ccc(C)cc2)[C@H](C)C=CCC(=O)OC)C=C[C@@H]1Oc1ccc(OC)cc1 -0.362, C#CCCCON=C1C[C@@H](O)[C@@H](O)[C@@H]2[C@@H]3C(=O)N(C[C@@H]4CCCO4)C(=O)[C@@H]3CC[C@H]12 0.44, CC(C)CON=C1C[C@@H](O)[C@@H](O)[C@@H]2[C@@H]3C(=O)N(c4ccc(F)cc4F)C(=O)[C@@H]3CC[C@@H]12 -0.817, O=C1C=C[C@@H](O)[C@@H]2[C@@H]3C(=O)N(Cc4ccccc4)C(=O)[C@@H]3CC[C@@H]12 -0.71, CC1(C)O[C@H]2OC([C@H](O)CON3C(=O)c4ccccc4C3=O)[C@H](O)[C@H]2O1 (stereo partly specified) 0.105, C[C@H]1CC[C@H]2C(=O)OC(COc3ccc(C(C)(C)C)cc3)CN2[C@@H]1c1ccc(Br)cc1 (stereo partly specified) -0.216, CC1(C)O[C@H]2O[C@H]([C@H](O)CON=C3[C@H]4CCn5c(=O)n(-c6ccccc6)c(=O)n5[C@H]4[C@H](O)[C@@H]4O[C@H]34)[C@H](O)[C@H]2O1 0.407, CC(C)=CCCC(C)=CCON=C1C[C@@H](O)[C@@H](O)[C@@H]2[C@@H]3C(=O)N(c4cccc(Oc5ccccc5)c4)C(=O)[C@@H]3CC[C@H]12 0.467, CCOC(=O)[C@H](Cc1ccccc1)NC(=O)CCC1CC(OC(=O)NCc2cccc3ccccc23)CC2(CCCC(COC(=O)NCc3ccc4c(c3)OCO4)O2)O1 (stereo partly specified) 0.277, CCCC[C@H]1CN2[C@@H](CC[C@@H](C)[C@@H]2c2ccc(Br)cc2)C(=O)O1 0.541, CCOC(=O)[C@H](CC(C)C)NC(=O)CCC1CC(OC(=O)NCc2ccc3c(c2)OCO3)CC2(CCCC(COC(=O)NCCOc3ccccc3)O2)O1 (stereo partly specified) -0.149, CCOC(=O)NN=C1C[C@@H](O)[C@@H](O)[C@@H]2[C@@H]3C(=O)N(CC)C(=O)[C@@H]3CC[C@H]12 -0.322, COc1ccc(COC(=O)NN=C2C[C@@H](O)[C@@H](O)[C@@H]3[C@@H]4C(=O)N([C@@H](C)c5ccccc5)C(=O)[C@@H]4CC[C@@H]23)cc1 0.158, CCN1C(=O)[C@H]2[C@H]3[C@H](O)[C@H](O)CC(=NO[C@H](C)c4cn([C@@H]5COC[C@H]5O)nn4)[C@@H]3CC[C@H]2C1=O 0.299, C[C@@H]1CC[C@H]2C(=O)O[C@@H](COc3ccc(C(C)(C)C)cc3)CN2[C@H]1c1ccc(Br)cc1 0.0739, CO[C@H]1COC(=O)CC=C[C@@H](C)COC(=O)[C@H]2CCCN2C(=O)CC=C[C@H]1C -0.104, CC(CCN1CCCc2nc(C)c(C)cc21)=NO[C@@H](C)c1cn([C@H](CO)Cc2ccccc2)nn1 0.867
